Each structure is given as a SMILES string. Values without a mark were called inactive. Activity calls are given as the source filed them. Cut-off read from the data, not from the text of the source, unless noted: active = inhibition above about 33%; inactive = the rest.

By inhibition is commonly meant the change of the read-out against control, counted positive when it falls.

Assay [1] can be described thus: StAR promoter reporter inhibitors, counter-screen for LRH-1 inverse agonist project, cell-based, luminescence, high throughput (AID 651611; in the data active = inhibition above about 28%). The conditions noted are these: StAR promoter luciferase reporter counterscreen, at 3.6 µM, stronger effect = higher value.
Assay [2] has as its target Nuclear receptor subfamily 5 group A member 2 (Homo sapiens) (UniProt O00482). As to the kind of experiment: NR5A2 activity suppression in reporter cells – cell-based, luminescence, confirmation (AID 651613; in the data active = inhibition above about 42%;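 note: HEK293T cells co-transfected with LRH-1 and StAR promoter luciferase reporter; 0% = vehicle wells and 100% = parental cells lacking receptor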). Particulars: cell-based LRH-1 luciferase reporter, inverse agonism; at 3.6 µM; stronger effect = higher value. A general note: A reporter such as luciferase makes a cellular process visible.

Assay [3] addresses Steroidogenic factor 1 (Homo sapiens) (UniProt Q13285). Nature of the assay: inverse agonism at SF1 nuclear receptor – cell-based, luminescence, high throughput, counter-screen for LRH-1 inverse agonist project (AID 651614; in the data active = inhibition above about 44%;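 note: cells cotransfected with StAR promoter reporter and SF1 expression vector; 0% = vehicle on cells with receptor and 100% = vehicle on cells lacking receptor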). The conditions noted are these: cell-based SF1 luciferase reporter, at 3.6 µM, stronger effect = higher value. Background: A counterscreen serves to expose hits that act by an unwanted route or on another target.

A short description of assay [4]: compounds suppressing VP16-driven luciferase signal – cell-based, luminescence, high throughput, counter-screen for LRH-1 inverse agonist project (AID 651615). Particulars: Gal4-VP16 luciferase reporter cells, at 3.6 µM, stronger effect = higher value.

Steroidogenic factor 1 (Homo sapiens), sequence (Q13285 whole entry, looked up): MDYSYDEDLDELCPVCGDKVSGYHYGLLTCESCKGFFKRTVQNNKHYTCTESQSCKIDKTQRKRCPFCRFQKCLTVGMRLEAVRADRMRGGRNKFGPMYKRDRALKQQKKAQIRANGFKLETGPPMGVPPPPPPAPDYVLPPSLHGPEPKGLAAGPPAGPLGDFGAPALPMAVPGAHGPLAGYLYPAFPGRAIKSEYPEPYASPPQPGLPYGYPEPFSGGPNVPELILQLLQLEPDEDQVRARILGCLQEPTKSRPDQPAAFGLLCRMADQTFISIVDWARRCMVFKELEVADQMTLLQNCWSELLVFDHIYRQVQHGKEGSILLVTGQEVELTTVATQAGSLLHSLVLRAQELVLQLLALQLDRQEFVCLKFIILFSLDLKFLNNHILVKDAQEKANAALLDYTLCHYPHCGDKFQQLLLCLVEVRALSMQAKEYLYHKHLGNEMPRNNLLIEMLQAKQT
Nuclear receptor subfamily 5 group A member 2 (Homo sapiens), sequence (O00482 whole entry, looked up): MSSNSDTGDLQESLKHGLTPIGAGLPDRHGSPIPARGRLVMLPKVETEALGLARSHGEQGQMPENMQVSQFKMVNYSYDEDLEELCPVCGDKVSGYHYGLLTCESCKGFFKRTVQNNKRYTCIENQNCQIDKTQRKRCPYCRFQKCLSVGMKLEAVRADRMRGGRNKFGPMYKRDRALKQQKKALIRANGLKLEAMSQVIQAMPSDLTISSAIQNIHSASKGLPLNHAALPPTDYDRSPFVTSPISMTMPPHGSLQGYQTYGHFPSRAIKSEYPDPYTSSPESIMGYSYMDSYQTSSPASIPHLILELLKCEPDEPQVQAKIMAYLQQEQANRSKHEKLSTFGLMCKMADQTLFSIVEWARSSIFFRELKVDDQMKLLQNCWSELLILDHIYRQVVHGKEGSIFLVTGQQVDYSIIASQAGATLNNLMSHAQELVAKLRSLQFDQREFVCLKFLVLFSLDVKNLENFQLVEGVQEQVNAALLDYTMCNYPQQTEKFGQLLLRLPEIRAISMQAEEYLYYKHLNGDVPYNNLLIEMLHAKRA

Take `O=C(CSc1nnc(Cc2cccs2)n1-c1ccccc1)Nc1ccc2c(c1)OCCO2`: the inhibition was -2.83% in assay [1], 34.8% in assay [2], 31.1% in assay [3] and -2.43% in assay [4].

For `CCn1c(SCC(=O)Nc2ccc(Cl)cc2)nnc1C1CC1`, the inhibition is 14% in assay [1], 50.6% (active) in assay [2], 50% (active) in assay [3] and 6.77% in assay [4].

On to `COc1cc(C(=O)Nc2ccccc2C2COC(=O)C2=N)cc(OC)c1OC` (stereo not drawn), for which the inhibition in assay [1] was 8.92%; in assay [2], 45.5% (active); in assay [3] it was 45.2% (active); in assay [4], -1.69%.

For `Cc1ccc(NC(=O)CSc2ccc3c(c2)OCCO3)c(O)c1`, the inhibition in assay [1] was 11.1%; in assay [2], 54.6% (active); in assay [3], 46.5% (active); in assay [4], 35.5% (active).

As for `Cc1cc(N2CCN(C(=O)c3ccco3)CC2)n2nc(-c3cccc(F)c3)cc2n1`, the inhibition in assay [1] is 14.2%; in assay [2], 54.6% (active); in assay [3], 60.6% (active); in assay [4], -10.7%.

For the compound `COc1cc(-c2cnc3c(NC=O)cc(-c4cccc(NC(C)=O)c4)cn23)cc(OC)c1OC`, the inhibition in assay [1] is 62.9% (active); in assay [2], 74.9% (active); in assay [3] it was 71.5% (active); in assay [4], -23.8%.

Take `C=CCOc1ccccc1CN(C(=O)CCl)c1ccc2c(c1)OCO2`: the inhibition was 7.87% in assay [1], 68.8% (active) in assay [2], 53.5% (active) in assay [3] and -54.5% in assay [4].

Take `C=CC(=O)N1C/C(=C/c2ccc(F)cc2)C(=O)/C(=C\c2ccc(F)cc2)C1`: the inhibition in assay [1] was 27.1%; in assay [2], 80% (active); in assay [3] it was 86.7% (active); in assay [4] it was 63% (active).

On to `O=c1[nH]c(Nc2ccc3c(c2)OCCO3)nnc1Cc1ccccc1`, for which the inhibition in assay [1] is 0.14%; in assay [2] it was 59.5% (active); in assay [3] it was 37.8%; in assay [4] it was -12.8%.

For the compound `COc1ccc(NC(=O)COC(=O)c2cc(S(=O)(=O)N3CCCC3)ccc2O)cc1`, the inhibition in assay [1] is 4.86%; in assay [2], 52% (active); in assay [3], 46.3% (active); in assay [4], 0.43%.

In the case of `O=C(COC(=O)c1ccc(Br)cc1)Nc1ccccc1Br`, the inhibition was 9% in assay [1], 50.5% (active) in assay [2], 50.1% (active) in assay [3] and 1.81% in assay [4].

`CC(C)CNC(=O)COC(=O)c1c2c(nc3ccccc13)/C(=C/c1cccs1)CC2`: the inhibition in assay [1] was -15.9%; in assay [2], 4.19%; in assay [3], -12.8%; in assay [4], -8.73%.

With `COc1ccc(CCC(=O)Nc2c(-c3ccc(N(C)C)cc3)[nH][nH]c2=O)cc1`, the inhibition was 4.07% in assay [1], 27.3% in assay [2], 37.5% in assay [3] and -2.18% in assay [4].

For the compound `Cn1c(SCC(=O)Nc2ccc(N3CCOCC3)cc2)nnc1-c1ccco1`, the inhibition in assay [1] is 0.8%; in assay [2], 56.5% (active); in assay [3] it was 49.4% (active); in assay [4], -17.8%.

For `Cn1cnnc1SCC(=O)Nc1ccc(N2CCOCC2)cc1`, the inhibition in assay [1] was 7.69%; in assay [2] it was 59.5% (active); in assay [3], 34.5%; in assay [4], -9.61%.

In the case of `Cc1cccc(NC(=O)COC(=O)c2cccs2)c1C`, the inhibition was 0.76% in assay [1], 52.7% (active) in assay [2], 56.8% (active) in assay [3] and 9.54% in assay [4].

In the case of `Cc1ccc(C)c(-c2cc(C(=O)N/N=C/c3cccnc3)c3ccccc3n2)c1`, the inhibition in assay [1] was 9.19%; in assay [2], 51.1% (active); in assay [3] it was 44.9% (active); in assay [4] it was 5.29%.

Take `COc1cc(C(=O)Nc2ccccc2C(=O)Nc2ccccn2)cc(OC)c1OC`: the inhibition in assay [1] is 61.2% (active); in assay [2] it was 45.9% (active); in assay [3] it was 62.1% (active); in assay [4], -2.31%.

Take `Cc1onc(-c2c(F)cccc2Cl)c1C(=O)O/N=C(\N)c1ccc([N+](=O)[O-])o1`: the inhibition in assay [1] is 11.6%; in assay [2], 70.9% (active); in assay [3], 60.4% (active); in assay [4], -7.18%.

Take `C=CCNC(=S)N/N=C/c1ccc(N(CC)Cc2ccccc2)cc1`: the inhibition is 11.4% in assay [1], 38.4% in assay [2], 24.4% in assay [3] and 6.68% in assay [4].

Regarding `O=C(Nc1cccnc1)c1ccc([N+](=O)[O-])s1`, the inhibition in assay [1] was 25.4%; in assay [2], 43.8% (active); in assay [3] it was 51% (active); in assay [4] it was 11.1%.

Take `COc1cccc2c1C(=O)c1c(O)c3c(c(O)c1C2=O)C[C@@](O)(C(C)=O)C[C@@H]3O[C@H]1C[C@H](N)[C@H](O)[C@H](C)O1`: the inhibition in assay [1] was 76.5% (active); in assay [2] it was 104% (active); in assay [3], 94.4% (active); in assay [4], 94% (active).

Turning to `C/C(=N/N1CCN(Cc2cccc3ccccc23)CC1)c1cccnc1`, the inhibition in assay [1] is -12%; in assay [2], -17.6%; in assay [3], -2.52%; in assay [4] it was -2.08%.

`CCCCNC(=O)COC(=O)c1c2c(nc3ccccc13)/C(=C/c1cccs1)CC2`: the inhibition is 11.2% in assay [1], 58% (active) in assay [2], 26.4% in assay [3] and 37.3% (active) in assay [4].

For the compound `Cc1ccc(S(=O)(=O)N2CC(O)CC2C(=O)OCC(=O)Nc2ccc([N+](=O)[O-])cc2C(F)(F)F)cc1C` (stereo not drawn), the inhibition was 18.7% in assay [1], 60.5% (active) in assay [2], 56% (active) in assay [3] and -5.69% in assay [4].

In the case of `O=C(Cc1ccc(Cl)cc1Cl)Nc1ccncc1Cl`, the inhibition was 16.4% in assay [1], 65.9% (active) in assay [2], 70% (active) in assay [3] and 47.1% (active) in assay [4].

Turning to `COc1cccc(-c2cc(C(=O)Nc3ccncc3)c3ccccc3n2)c1`, the inhibition in assay [1] is 9.54%; in assay [2], 35.2%; in assay [3], 39.4%; in assay [4], -5.71%.

The values are drawn from PubChem BioAssay.
